{
  "source": "the supplement of paper PMC11732987",
  "about": "“Enantioselective OTUD7B fragment discovery through chemoproteomics screening and high-throughput optimisation” (Communications Chemistry, 2025)",
  "assay_in_all_cases": "log2 ratio of Biotin-Ahx-Ub-VS probe labelling (fragment/DMSO); higher = less target engagement (more negative = stronger competition), active = hit call of the paper (q ≤ 0.05, log2 ratio ≤ -1)",
  "settings_in_all_cases": "compound concentration: 200 uM; treatment time: 3 h",
  "key": {"[1]": {"target": "T1, USP42 (UniProt Q9H9J4)", "T1 sequence (whole entry)": "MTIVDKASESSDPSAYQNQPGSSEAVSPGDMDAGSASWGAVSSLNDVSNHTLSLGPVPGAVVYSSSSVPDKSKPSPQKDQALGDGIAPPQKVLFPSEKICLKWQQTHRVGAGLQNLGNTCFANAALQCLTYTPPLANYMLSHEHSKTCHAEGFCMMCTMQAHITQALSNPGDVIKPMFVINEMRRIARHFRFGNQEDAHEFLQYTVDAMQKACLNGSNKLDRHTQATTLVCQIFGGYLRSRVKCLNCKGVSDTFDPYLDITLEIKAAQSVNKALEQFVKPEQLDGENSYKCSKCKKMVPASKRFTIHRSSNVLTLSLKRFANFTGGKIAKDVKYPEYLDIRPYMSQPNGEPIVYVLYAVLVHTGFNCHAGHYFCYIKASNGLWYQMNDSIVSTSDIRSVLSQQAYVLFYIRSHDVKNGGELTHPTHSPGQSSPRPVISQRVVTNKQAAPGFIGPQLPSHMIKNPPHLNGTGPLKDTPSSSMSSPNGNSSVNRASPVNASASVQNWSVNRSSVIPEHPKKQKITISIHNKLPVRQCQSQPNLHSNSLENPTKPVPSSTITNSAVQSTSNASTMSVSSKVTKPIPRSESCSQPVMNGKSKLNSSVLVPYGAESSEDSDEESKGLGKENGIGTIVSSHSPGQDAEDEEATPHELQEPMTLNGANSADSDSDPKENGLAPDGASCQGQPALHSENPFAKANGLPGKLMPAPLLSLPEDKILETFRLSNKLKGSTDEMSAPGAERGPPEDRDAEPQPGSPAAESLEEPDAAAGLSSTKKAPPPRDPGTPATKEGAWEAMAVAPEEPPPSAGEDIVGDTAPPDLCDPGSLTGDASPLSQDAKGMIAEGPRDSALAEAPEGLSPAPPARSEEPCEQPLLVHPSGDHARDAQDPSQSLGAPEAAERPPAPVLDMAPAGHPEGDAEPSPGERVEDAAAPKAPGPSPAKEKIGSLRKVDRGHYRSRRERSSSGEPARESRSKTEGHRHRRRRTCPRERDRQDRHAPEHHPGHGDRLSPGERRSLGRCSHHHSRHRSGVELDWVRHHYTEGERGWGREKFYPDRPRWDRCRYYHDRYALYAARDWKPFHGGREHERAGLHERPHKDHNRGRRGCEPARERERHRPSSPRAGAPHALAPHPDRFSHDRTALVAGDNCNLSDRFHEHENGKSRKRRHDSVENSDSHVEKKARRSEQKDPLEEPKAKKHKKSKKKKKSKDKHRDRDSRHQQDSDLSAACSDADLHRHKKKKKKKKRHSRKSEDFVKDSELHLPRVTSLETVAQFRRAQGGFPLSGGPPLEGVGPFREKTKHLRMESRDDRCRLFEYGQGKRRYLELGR", "summary_of_the_method": "(§1)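 Average log2 ratios of fragment over vehicle were obtained by unpaired t-test from global-median-normalised Spectronaut label-free quantities. Proteins with ≥2 unique peptides were included. HEK293T lysate (495 µg per sample) was treated in triplicate with fragment at 200 µM or vehicle for 3 h, then with Biotin-Ahx-Ub-VS at 0.5 µM final for 1 h, and labelled DUBs were NeutrAvidin-enriched and run by diaPASEF LC-MS/MS.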"}, "[2]": {"target": "USP46 (UniProt P62068)", "sequence (P62068 whole entry)": "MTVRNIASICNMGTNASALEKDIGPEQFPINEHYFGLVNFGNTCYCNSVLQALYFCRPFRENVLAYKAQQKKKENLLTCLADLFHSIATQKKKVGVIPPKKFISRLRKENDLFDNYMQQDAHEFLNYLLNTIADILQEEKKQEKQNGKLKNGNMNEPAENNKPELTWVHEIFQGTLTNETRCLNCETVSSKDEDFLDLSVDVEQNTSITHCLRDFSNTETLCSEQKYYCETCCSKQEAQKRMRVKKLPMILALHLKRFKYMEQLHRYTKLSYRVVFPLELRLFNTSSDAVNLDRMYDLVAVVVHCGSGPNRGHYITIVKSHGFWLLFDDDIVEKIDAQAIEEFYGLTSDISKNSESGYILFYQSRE", "summary_of_the_method": "as §1"}, "[3]": {"target": "T2, USP47 (UniProt Q96K76)", "T2 sequence (whole entry)": "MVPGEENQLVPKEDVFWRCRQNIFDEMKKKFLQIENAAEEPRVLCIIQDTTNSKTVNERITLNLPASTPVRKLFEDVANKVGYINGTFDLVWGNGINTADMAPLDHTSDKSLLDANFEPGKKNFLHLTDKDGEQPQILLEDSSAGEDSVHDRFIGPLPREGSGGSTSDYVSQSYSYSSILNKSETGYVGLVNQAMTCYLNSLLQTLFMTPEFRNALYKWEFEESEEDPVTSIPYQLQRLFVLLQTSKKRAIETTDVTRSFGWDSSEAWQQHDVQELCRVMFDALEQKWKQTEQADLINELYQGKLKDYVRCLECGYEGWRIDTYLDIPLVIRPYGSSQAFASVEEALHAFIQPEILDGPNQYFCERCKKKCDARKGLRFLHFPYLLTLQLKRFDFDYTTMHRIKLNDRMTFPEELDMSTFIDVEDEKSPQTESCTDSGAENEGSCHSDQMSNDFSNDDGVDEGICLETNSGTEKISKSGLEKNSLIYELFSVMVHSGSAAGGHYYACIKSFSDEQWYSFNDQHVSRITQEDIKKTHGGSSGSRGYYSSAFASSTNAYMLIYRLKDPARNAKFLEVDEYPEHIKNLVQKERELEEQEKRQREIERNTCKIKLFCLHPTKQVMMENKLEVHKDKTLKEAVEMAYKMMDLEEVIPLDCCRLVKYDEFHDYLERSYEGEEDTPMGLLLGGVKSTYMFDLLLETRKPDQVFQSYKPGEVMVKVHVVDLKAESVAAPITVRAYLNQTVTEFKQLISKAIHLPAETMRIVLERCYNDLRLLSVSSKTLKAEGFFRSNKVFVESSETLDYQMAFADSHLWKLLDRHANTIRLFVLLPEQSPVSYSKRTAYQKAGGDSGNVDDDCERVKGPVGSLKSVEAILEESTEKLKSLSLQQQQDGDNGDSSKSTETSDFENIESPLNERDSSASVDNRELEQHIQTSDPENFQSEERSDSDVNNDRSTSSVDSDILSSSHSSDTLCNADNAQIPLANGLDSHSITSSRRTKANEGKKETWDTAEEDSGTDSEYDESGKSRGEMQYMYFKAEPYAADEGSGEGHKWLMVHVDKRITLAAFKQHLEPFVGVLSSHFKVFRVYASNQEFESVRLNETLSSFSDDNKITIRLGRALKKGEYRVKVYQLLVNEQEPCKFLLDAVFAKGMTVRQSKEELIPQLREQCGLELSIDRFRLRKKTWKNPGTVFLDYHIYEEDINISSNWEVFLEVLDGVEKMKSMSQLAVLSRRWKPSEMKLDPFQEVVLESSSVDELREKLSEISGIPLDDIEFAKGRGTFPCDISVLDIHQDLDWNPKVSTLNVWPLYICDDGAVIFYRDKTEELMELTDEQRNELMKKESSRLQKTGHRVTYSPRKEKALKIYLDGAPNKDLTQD", "summary_of_the_method": "as §1"}, "[4]": {"target": "T3, USP48 (UniProt Q86UV5)", "T3 sequence (whole entry)": "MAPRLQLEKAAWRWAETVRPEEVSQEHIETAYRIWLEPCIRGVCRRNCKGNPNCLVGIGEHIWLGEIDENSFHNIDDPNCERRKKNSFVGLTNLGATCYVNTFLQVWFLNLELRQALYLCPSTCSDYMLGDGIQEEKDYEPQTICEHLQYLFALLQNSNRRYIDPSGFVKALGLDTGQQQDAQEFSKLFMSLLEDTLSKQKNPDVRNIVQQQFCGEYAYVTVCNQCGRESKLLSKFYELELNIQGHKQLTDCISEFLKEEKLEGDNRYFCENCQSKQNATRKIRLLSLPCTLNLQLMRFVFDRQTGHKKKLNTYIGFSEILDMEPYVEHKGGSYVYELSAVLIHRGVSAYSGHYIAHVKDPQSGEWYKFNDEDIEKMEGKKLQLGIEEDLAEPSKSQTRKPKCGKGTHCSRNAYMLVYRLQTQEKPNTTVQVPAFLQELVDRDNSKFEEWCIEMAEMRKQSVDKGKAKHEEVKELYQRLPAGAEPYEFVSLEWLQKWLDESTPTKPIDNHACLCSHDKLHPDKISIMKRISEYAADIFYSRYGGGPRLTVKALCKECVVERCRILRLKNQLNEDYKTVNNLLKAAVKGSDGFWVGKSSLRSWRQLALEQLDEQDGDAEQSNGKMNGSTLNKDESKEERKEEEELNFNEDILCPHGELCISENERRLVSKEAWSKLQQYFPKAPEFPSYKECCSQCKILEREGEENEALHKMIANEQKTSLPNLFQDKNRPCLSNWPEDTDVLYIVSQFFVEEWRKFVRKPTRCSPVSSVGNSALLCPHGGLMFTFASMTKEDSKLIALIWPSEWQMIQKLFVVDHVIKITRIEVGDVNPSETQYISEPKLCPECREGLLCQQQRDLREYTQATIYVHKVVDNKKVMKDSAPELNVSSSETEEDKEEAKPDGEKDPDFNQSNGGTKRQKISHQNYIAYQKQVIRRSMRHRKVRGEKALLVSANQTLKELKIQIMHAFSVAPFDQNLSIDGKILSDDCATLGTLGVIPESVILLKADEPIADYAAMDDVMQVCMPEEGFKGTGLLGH", "summary_of_the_method": "as §1"}, "[5]": {"target": "T4, USP5 (UniProt P45974)", "T4 sequence (whole entry)": "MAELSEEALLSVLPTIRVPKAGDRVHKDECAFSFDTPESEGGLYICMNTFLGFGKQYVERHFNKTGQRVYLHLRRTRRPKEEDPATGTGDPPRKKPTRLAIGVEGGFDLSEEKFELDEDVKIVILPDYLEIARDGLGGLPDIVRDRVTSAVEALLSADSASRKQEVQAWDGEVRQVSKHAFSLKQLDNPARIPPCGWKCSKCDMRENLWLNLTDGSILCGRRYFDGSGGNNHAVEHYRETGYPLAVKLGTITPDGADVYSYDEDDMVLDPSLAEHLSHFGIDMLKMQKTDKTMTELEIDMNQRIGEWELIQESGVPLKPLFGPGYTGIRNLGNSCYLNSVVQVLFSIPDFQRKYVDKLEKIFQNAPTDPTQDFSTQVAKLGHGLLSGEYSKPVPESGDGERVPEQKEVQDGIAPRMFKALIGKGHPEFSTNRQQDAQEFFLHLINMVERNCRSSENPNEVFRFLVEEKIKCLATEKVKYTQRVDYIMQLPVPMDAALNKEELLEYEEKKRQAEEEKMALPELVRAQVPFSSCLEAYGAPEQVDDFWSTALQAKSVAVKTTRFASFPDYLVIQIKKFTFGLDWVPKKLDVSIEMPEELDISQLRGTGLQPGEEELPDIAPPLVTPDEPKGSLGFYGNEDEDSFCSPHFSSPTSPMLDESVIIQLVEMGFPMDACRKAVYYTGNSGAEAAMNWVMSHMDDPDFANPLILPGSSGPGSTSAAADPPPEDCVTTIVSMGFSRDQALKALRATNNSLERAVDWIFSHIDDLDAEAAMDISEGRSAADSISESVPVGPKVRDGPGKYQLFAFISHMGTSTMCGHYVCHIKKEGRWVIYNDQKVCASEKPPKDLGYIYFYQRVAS", "summary_of_the_method": "as §1"}, "[6]": {"target": "USP54 (UniProt Q70EL1)", "summary_of_the_method": "as §1"}, "[7]": {"target": "USP7 (UniProt Q93009)", "sequence (Q93009 whole entry, looked up)": "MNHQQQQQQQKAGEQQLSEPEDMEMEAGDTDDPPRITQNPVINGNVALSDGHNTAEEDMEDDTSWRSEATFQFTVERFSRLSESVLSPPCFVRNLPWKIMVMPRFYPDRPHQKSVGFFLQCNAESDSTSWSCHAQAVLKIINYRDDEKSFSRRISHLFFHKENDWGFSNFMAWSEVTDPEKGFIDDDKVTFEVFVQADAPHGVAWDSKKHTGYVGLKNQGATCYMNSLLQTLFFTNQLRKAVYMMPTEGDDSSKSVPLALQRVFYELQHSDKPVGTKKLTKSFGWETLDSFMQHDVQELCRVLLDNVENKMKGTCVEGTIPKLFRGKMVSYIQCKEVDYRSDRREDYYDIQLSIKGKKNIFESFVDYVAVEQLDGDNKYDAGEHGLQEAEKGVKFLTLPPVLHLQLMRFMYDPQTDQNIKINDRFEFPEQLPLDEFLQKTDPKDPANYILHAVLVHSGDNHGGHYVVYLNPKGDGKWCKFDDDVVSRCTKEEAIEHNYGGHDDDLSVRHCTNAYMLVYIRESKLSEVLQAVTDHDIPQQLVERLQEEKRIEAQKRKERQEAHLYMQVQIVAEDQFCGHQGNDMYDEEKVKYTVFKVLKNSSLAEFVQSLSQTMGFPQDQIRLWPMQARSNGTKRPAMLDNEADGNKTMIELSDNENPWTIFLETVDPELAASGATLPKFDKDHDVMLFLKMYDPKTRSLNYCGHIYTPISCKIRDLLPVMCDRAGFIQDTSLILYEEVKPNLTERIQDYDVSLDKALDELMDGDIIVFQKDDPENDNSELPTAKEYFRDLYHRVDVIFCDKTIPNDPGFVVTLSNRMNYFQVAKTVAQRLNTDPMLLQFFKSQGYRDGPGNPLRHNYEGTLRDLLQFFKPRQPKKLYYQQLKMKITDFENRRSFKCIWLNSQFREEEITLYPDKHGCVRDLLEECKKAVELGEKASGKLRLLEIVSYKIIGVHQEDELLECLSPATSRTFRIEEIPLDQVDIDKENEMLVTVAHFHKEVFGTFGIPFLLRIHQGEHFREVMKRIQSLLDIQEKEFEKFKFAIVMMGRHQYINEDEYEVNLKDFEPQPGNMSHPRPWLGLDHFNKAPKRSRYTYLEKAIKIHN", "summary_of_the_method": "as §1"}, "[8]": {"target": "T5, USP8 (UniProt P40818)", "T5 sequence (whole entry)": "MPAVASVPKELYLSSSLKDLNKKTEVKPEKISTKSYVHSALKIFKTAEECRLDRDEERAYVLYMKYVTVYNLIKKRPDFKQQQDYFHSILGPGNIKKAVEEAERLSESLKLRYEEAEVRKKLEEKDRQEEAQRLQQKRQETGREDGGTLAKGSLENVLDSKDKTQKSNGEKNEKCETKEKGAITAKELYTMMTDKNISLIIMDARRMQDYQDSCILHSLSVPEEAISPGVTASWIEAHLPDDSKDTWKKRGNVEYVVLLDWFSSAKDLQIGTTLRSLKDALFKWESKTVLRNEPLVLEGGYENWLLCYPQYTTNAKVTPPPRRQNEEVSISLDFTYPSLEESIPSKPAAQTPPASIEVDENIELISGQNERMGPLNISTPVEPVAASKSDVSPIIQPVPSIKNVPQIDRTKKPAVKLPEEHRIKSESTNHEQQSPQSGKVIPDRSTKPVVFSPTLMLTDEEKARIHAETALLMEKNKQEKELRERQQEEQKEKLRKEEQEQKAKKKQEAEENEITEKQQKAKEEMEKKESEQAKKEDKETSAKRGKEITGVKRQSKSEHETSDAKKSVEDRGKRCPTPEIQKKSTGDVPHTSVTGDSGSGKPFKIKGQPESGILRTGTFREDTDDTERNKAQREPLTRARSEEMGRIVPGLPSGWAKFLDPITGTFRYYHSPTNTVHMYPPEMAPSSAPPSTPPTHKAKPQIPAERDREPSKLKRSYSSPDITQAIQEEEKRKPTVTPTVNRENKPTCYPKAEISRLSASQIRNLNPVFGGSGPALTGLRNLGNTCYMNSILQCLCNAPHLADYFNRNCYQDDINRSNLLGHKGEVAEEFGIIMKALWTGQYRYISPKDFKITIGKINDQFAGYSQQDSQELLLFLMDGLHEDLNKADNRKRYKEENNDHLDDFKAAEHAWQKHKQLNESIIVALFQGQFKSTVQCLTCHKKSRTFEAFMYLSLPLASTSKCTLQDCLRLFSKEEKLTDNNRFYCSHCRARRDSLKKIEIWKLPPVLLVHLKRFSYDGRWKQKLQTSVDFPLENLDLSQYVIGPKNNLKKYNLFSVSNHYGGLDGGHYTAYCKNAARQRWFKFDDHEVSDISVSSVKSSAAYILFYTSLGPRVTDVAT", "summary_of_the_method": "as §1"}, "[9]": {"target": "USP9X (UniProt Q93008)", "sequence (Q93008 whole entry)": "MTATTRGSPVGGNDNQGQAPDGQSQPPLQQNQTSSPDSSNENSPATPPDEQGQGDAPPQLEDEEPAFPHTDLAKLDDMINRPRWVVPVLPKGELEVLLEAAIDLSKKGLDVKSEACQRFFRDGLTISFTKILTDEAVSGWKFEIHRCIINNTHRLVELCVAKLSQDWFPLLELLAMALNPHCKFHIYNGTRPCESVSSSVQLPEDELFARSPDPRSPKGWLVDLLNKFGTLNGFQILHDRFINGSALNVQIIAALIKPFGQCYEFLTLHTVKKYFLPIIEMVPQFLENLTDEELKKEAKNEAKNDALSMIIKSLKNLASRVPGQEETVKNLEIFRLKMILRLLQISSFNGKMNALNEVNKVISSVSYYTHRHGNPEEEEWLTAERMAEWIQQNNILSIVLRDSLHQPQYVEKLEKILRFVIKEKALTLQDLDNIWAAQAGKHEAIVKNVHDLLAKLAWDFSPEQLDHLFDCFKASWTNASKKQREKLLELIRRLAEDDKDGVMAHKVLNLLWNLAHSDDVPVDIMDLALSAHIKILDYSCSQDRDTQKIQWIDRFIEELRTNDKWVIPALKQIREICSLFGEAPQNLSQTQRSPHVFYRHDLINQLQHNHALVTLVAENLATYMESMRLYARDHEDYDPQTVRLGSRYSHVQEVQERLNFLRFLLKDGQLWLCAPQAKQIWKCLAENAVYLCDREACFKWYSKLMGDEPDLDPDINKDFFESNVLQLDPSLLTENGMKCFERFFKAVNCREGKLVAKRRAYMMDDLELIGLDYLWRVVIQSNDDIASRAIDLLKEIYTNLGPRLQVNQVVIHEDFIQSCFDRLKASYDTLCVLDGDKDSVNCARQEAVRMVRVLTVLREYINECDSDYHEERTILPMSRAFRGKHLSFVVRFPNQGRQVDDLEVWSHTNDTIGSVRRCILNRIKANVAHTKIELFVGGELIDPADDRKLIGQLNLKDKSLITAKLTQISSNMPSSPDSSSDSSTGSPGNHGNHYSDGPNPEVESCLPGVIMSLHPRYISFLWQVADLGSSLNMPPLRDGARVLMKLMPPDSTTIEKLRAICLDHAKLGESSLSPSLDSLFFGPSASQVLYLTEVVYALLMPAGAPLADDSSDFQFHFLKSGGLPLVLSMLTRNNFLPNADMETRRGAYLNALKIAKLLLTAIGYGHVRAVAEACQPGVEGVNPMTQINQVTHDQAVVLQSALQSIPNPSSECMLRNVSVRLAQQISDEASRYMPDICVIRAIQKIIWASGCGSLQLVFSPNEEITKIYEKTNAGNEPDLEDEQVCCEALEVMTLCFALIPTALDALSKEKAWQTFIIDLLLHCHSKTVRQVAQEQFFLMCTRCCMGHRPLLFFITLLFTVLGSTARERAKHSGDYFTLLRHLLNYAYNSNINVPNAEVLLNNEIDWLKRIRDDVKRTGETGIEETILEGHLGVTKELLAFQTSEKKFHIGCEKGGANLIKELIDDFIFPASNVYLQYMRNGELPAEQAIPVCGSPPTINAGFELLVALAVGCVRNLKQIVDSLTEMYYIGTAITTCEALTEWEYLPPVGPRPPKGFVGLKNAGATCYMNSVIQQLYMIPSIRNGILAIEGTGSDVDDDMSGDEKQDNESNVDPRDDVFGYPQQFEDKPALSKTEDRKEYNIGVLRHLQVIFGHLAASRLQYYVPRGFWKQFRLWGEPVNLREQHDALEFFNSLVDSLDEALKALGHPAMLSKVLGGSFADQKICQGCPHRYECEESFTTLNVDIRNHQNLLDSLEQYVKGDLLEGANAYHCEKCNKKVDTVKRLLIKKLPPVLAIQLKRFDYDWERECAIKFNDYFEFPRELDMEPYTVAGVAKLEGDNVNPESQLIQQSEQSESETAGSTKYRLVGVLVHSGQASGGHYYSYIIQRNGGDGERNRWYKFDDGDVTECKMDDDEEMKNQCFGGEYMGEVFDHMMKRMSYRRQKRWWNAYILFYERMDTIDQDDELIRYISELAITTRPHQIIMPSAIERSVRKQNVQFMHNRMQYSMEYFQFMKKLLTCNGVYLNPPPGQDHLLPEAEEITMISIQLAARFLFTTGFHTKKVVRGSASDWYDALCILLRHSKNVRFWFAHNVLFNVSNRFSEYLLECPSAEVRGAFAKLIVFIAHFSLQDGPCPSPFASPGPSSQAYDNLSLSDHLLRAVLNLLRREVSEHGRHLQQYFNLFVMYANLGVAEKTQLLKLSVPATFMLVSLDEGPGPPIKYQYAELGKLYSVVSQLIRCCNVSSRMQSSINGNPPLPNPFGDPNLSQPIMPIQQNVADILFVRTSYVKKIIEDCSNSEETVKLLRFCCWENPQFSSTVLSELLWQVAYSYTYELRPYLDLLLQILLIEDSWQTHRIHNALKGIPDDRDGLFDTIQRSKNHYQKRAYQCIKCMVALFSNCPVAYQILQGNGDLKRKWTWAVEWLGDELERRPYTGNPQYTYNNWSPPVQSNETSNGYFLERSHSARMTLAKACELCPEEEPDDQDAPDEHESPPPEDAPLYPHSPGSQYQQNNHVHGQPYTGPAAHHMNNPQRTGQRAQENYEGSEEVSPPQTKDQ", "summary_of_the_method": "as §1"}, "[10]": {"target": "UniProt O00487", "sequence (O00487 whole entry)": "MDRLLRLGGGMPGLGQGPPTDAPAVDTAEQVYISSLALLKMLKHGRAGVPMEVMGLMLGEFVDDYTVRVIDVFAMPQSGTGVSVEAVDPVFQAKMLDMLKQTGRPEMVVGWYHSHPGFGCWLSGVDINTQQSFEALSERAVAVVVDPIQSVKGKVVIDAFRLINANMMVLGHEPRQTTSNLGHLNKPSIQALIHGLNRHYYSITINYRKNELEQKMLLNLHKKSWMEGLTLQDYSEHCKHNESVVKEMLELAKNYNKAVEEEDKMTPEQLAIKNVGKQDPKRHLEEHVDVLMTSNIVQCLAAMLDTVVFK", "summary_of_the_method": "as §1"}},
  "note": "Values without a mark were called inactive.",
  "data": [
    {"smiles": "Cl.Cn1nccc1C(NC(=O)CCl)c1ccccc1", "note": "(stereo not given)", "values": [
      {"measurement": "log2 ratio of Biotin-Ahx-Ub-VS probe labelling", "setting": "[1]", "result": 0.0316},
      {"measurement": "log2 ratio of Biotin-Ahx-Ub-VS probe labelling", "setting": "[2]", "result": 0.114},
      {"measurement": "log2 ratio of Biotin-Ahx-Ub-VS probe labelling", "setting": "[3]", "result": "-1.1 (active)"},
      {"measurement": "log2 ratio of Biotin-Ahx-Ub-VS probe labelling", "setting": "[4]", "result": -0.11},
      {"measurement": "log2 ratio of Biotin-Ahx-Ub-VS probe labelling", "setting": "[5]", "result": 0.239},
      {"measurement": "log2 ratio of Biotin-Ahx-Ub-VS probe labelling", "setting": "[6]", "result": 0.34},
      {"measurement": "log2 ratio of Biotin-Ahx-Ub-VS probe labelling", "setting": "[7]", "result": -0.284},
      {"measurement": "log2 ratio of Biotin-Ahx-Ub-VS probe labelling", "setting": "[8]", "result": -0.582},
      {"measurement": "log2 ratio of Biotin-Ahx-Ub-VS probe labelling", "setting": "[9]", "result": -0.0773},
      {"measurement": "log2 ratio of Biotin-Ahx-Ub-VS probe labelling", "setting": "[10]", "result": -0.0868}
    ]}
  ]
}
